USP2a block – inhibitors of human ubiquitin-specific protease USP2a; O75604; USP2 core, Ub-CHOP2 coupled fluorogenic reporter, 485/531; Potency, µM (highest dose often 38.3 µM), without a hit: at the highest dose activity change, negative = inhibition, most hits filed as inhibitors; 330,000 compounds, 0.01% hits;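 further: potency means the concentration at half of the fitted maximal effect; plate controls were DMSO wells for no effect and full inhibition by NEM control for full effect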
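USP2 core (10nM final) preincubated 30min RT with compound in 20mM Tris-HCl pH 8.0, 2mM CaCl2, 2mM beta-mercaptoethanol, 0.05% CHAPS; 25nM Ub-CHOP2 plus 25nM reporter substrate added, fluorescence (Ex485/Em531) read after 60min.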
Eya2 phos inh – inhibitors of human Eya2 phosphatase activity; O00167; recombinant Eya2, OMFP fluorescence dephosphorylation (OMFP is methylfluorescein phosphate); Potency, µM (series often up to 76.9 µM), without a hit: top-dose activity, negative = inhibition, actives largely listed as inhibitors; 330,000 compounds, 0.006% hits; AID 488837; further: potency means the concentration at half of the fitted maximal effect
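Eya2 protein (added as 0.2 uM solution) was preincubated with compound for 10 min at ambient temperature in 50 mM HEPES pH 7.5, 50 mM NaCl, 5 uM MgCl2, 0.05% BSA, 1 mM DTT. OMFP (added at 50 uM) then reacted 10 min; fluorescence read at 485/525 nm.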
uPA surface inh – cell surface uPA generation inhibition; Potency, µM (titrated, usually from 38.3 µM), for the others: at the highest dose activity change, negative = inhibition, actives largely listed as inhibitors; AID 540303; 330,000 compounds, 0.31% hits; cell surface uPA generation assay, qHTS; active means well fitted inhibition curve with a large enough effect; inconclusive means small, poorly fitted or top-dose-only effect; inactive means no such curve, though single readings can be large or run the other way; tested in mouse RAW 264.7 cells; further: potency means the concentration at half of the fitted maximal effect; nearly all actives have a fitted effect of over 55% in size
CtBP-E1A inh – inhibitors of CtBP/E1A interaction. activity change, % (concentration not given with the values). 340,000 compounds, 0.49% hits. AlphaScreen GST-E1A/His-CtBP binding, 1536-well; stronger effect = lower value; in the data active means activity change below about -65%; inconclusive means mostly about -30% to -63%
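AlphaScreen with 125 nM GST-E1A and 125 nM His-CtBP (5X stocks) in Tris pH 8.0, 300 mM NaCl, BSA, Tween 20, TCEP. Compounds preincubated 2 h at 37 deg C, then glutathione donor/nickel acceptor beads added for 1 h at 37 deg C in dark.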
L3MBTL1 block – inhibitors of human L3MBTL1; Q9Y468; AlphaScreen L3MBTL1–H3K9me1 peptide binding; Potency, µM (highest dose often 57.1 µM), without a hit: at the highest dose activity, negative = inhibition, hits mostly inhibitors; 230,000 compounds, 0.66% hits; AID 485360; further: potency means the concentration at half of the fitted maximal effect; nearly all actives have a fitted effect of over 60% in size
Target sequence (Q9Y468 whole entry, looked up): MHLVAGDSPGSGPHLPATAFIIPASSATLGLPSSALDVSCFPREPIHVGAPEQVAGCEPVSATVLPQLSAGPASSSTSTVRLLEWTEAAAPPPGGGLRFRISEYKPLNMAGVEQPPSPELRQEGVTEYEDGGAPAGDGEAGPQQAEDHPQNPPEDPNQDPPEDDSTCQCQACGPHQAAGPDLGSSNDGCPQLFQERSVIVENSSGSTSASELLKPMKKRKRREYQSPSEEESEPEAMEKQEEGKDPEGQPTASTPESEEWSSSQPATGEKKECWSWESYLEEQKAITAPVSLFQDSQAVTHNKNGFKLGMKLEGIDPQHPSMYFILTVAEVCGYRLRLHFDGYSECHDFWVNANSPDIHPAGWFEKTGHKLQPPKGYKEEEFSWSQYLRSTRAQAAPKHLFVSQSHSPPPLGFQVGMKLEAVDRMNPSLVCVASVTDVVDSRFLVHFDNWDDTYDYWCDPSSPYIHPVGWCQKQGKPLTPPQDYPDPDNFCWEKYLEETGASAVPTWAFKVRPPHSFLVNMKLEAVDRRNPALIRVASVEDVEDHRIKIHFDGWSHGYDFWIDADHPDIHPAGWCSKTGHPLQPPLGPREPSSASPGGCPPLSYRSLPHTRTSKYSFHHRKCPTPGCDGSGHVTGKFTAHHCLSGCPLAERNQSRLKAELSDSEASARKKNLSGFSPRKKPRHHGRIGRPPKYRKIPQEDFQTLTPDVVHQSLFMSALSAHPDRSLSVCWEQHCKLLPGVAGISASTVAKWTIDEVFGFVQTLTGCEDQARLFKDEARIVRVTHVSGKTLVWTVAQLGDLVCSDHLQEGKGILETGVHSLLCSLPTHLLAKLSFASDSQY
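Read-out is AlphaScreen signal from streptavidin donor and nickel chelate acceptor beads (10 ug/mL final each) bridging L3MBTL1 (50 nM) and biotinylated K9-monomethylated H3(1-15) peptide (75 nM), after 30 min compound exposure at room temperature.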
Six1-Eya2 inh – blocks human Six1 binding to Eya2 | Q15475+O00167 | AlphaScreen GST-Six1/His-Eya2 binding, biochemical; stronger effect = lower value | activity change, % (test concentration not listed) | 360,000 compounds, 0.56% hits | AID 651725; in the data active means activity change below about -65%; inconclusive means mostly about -30% to -63%
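Compounds are tested against tagged Six1 and Eya2 proteins bridged by glutathione donor and nickel acceptor beads; after a one-hour incubation at 37 °C without light, AlphaScreen emission is recorded.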
The depositor's hits bear a star; ? = inconclusive; . = no result shown; [ ] = remark or other dose. The list is not random: actives were taken first. Their share in the collection is about 1.2%. Unless noted, the call rests on the fitted dose curve; in most records, active means well fitted curve in the direction sought with a large enough effect; inconclusive means small, poorly fitted or top-dose-only effect, or another doubt; inactive means no such curve, though single readings can be large; an effect the other way counts as inactive or inconclusive. Unless noted, on the % scale 0 is the no-effect control and ±100 the full control effect.

SMILES	USP2a block	Eya2 phos inh	uPA surface inh	CtBP-E1A inh	L3MBTL1 block	Six1-Eya2 inh
Cc1oc2ccccc2c1CC(=O)NCCCN(C)C	-3%	2%	-18%	.	.	6
Cc1cc(O)c(S(=O)(=O)c2ccccc2)c(C)c1NS(=O)(=O)c1ccccc1	-10%	12%	1%	-2	.	1
Cc1ccc(CCNC(=O)c2c[nH]c3ccc(S(=O)(=O)Nc4ccc(C)cc4C)cc3c2=O)cc1	1%	-7%	.	.	?	.
CCc1nnc(N/N=C/c2ccc(O)c(OC)c2)n1N	4%	3%	-30%	-15	-3%[2.29 µM]	-3
C(=N\Nc1ccc2ccccc2n1)/c1ccc2c(c1)OCCO2	-2%	15%	2.2µM*	-8	6%	-7
O=[N+]([O-])c1cccc(CSc2nc3ccccc3[nH]2)c1	2%	-6%	0%	-7	-9%	0
CC(CN1CCN(C)CC1)OC(=O)c1cccc(Cl)c1 (centres undefined)	-3%	17%	5%	3	.	0
CCC(C)C(=O)N1c2ccccc2C(=C2SC(C(=O)OC)=C(C(=O)OC)S2)C(=S)C1(C)C (centres undefined)	0%	19%	3%	-83*	?	-80*
Cc1cc(C(=O)CN2c3cccc4cccc(c34)S2(=O)=O)c(C)n1C	0%	4%	2µM*	-6	?	-9
O=C1NN(c2ccc(Cl)cc2)C(=O)/C1=C\c1ccc(-c2cccc(C(=O)O)c2)o1	7%	12%	-1%	2	.	-8
O=C(O)CCNc1ccc(NCCC(=O)O)c2c1C(=O)c1ccccc1C2=O	11%	-12%	-4%	.	.	-85*
COc1cccc(CNC(=O)c2c[nH]n3c(=O)c(Cl)c(C)nc23)c1	0%	-3%	4%	-76*	-6%	-84*
Cc1ccc(SCC(=O)Nc2ccc(C(=O)Nc3ccc(O)cc3)cc2)cc1	11µM*	-12%	1%	0	-8%	-3
CC(N)c1csc(Nc2cc(Oc3ccccc3)ncn2)n1 (centres undefined)	.	.	.	-68*	.	?
O=C(/C=C/c1ccc(F)cc1)NC(=S)N1CCN(c2ccccn2)CC1	-1%	2%	1%	-74*	10%	-15
Cc1cc(=O)oc2c3c(cc(OCC(=O)N4CCC[C@H]4C(=O)O)c12)OC(C)(C)CC3	-1%	-21%	7%	?	.	-71*
COC(=O)c1ccc(-n2c(C)cc(C(=O)CCl)c2C)cc1	-3%	5%	6.3µM*	0	.	0
COc1cccc(/C=N/Nc2nnc(C)n2N)c1O	-4%	0%	-5%	-88*	.	-73*
N#C/C(=C\c1coc2ccccc2c1=O)C(N)=S	-6%	21%	-17%	-13	?	-7
CC(C)(C)c1ccc2c(c1)OC(C(=O)N/N=C\c1ccc(-c3cccc(C(=O)O)c3)o1)CO2 (centres undefined)	0%	0%	5%	7	16µM*	-16
COC(=O)c1cccc(Nc2c3c(nc4ccccc24)CCC3)c1	2%	10%	-19%	2	.	-4
COc1ccc(NC(=O)CSc2n[nH]c(-c3ccccn3)n2)cc1	4%	24%	-16%	-79*	.	-92*
Cc1ccc(C)c(N)c1	-1%	5%	-16%	7	-7%	33
COc1cccc(CSc2nc3ccccc3[nH]2)c1	5%	-3%	8.9µM*	6	5%	6
CCC(c1nnnn1-c1ccc2c(c1)OCCO2)N1CCN(Cc2c(F)cccc2Cl)CC1 (centres undefined)	.	.	.	-15	.	-12
SMILES	USP2a block	Eya2 phos inh	uPA surface inh	CtBP-E1A inh	L3MBTL1 block	Six1-Eya2 inh
COc1cc(C(=O)NNC(=O)c2cc(-c3ccccc3)n[nH]2)cc(OC)c1C	0%	1%	1%	-6	-9%	-16
COc1sc(SC)cc1/C=N/NC(=O)c1ccncc1	3%	-8%	2%	-10	.	-6
Cc1cc(C)c(S(=O)(=O)c2ccccc2F)c(=O)[nH]1	2%	-3%	2%	-7	.	6
CN(Cc1ccc(Cl)c(Cl)c1)C(=O)c1cccc(S(=O)(=O)N2CCN(Cc3ccccc3)CC2)c1	2%	-4%	?	-12	-7%	-9
O=C1c2cccc(NCCNCCO)c2C(=O)c2cccc(NCCNCCO)c21	.	.	-9%	-7	.	-71*
NC(=S)NN=Cc1nccc2c(C(F)(F)C(F)(F)C(F)(F)F)cccc12	.	.	.	16	.	-19
CCCCn1c(SCC(=O)c2ccc(O)c(O)c2)nc2ccsc2c1=O	5%	9%	-2%	-3	-2%	-12
Cc1nc(C)c(-c2csc(Nc3cccc(O)c3)n2)s1	2%	0%	-5%	-24	-17%	-21
COCc1cc(=O)[nH]c(Nc2nc3ccc(C)cc3o2)n1	0%	0%	-9%	-87*	0%	-84*
COc1cccc(N=Nc2c(N)[nH]n3c(=O)c4c(nc23)CCCC4)c1	0%	7%	1%	-16	-6%	-71*
COc1cc(C=NO)nc(-c2ccccn2)c1	.	.	-9%	3	.	-92*
COc1cc2c(ccc3cc(OC)c(OC)c(O)c32)cc1O	-30%	17%	10µM*	0	.	?
CC1(C(=O)O)CCC(C(=O)Nc2ccccc2O)C1(C)C (centres undefined)	2%	12%	3%	-6	.	11
CN1CCN(S(=O)(=O)c2cccc(C(=O)Nc3nccs3)c2)CC1	2%	2%	-1%	-20	-6%	-8
COc1ccc(CC(=O)Nc2ccc(C(=O)Nc3ccccc3C(=O)O)cc2)cc1OC	6%	9%	2%	-67*	11%	-76*

Bioassay records as filed in PubChem BioAssay.
